In PubChem BioAssay (NCATS):
Results filed as inconclusive are left out. The source made the active and inactive calls. Unless noted, calls come from the whole dose curve; as a rule, active = well fitted curve in either direction with a large enough effect (not every such curve was filed as active); inconclusive = small, poorly fitted or top-dose-only effect, or another doubt; inactive = flat fitted curve, though single readings scatter.

Key:
[1] = AP1 Signaling Pathway (AID 357); settings: ME-180 AP-1-bla reporter, EGF-induced, beta-lactamase ratio, 5 h; at 17.2 µM (top of the series) unless noted;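 note: ME-180 reporter cells stimulated with EGF at its EC50 level; % is set by controls: 0 for no effect and ±100 for the full control effect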
Summary of the method: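 Beta-lactamase reporter under AP-1 response element, ME-180 background. Stimulus: EC50 EGF. Compound exposure 5 h, 37 °C. Detection: CCF4, 2.5 h RT, 460/530 nm. Values: AC50 from titration.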

[2] = Stat Signaling Pathway (AID 446); settings: ME-180 SIE beta-lactamase reporter, IL-6 stimulated, 5 h; at 17.2 µM (top of the series) unless noted;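 note: ME-180 cervical cancer cells given 40 pM IL-6 alongside compound; SIE-controlled beta-lactamase reporter measured as 460/530 nm FRET emission ratio; % is set by controls: 0 for no effect and ±100 for the full control effect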
Summary of the method: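 Emission at 460 and 530 nm (excitation 405 nm) reports SIE-controlled beta-lactamase in ME-180 cells. Cells received compound with 40 pM IL-6 for 5 hrs at 37 C; data scaled between 300 pM IL-6 and 125 nM JAK-inhibitor controls.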

[3] = target: Glucocorticoid receptor (Homo sapiens) (UniProt P04150); test: GR-GFP Redistribution (AID 450;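 active = compounds whose dose series gives a full or clear partial fitted curve of increased nuclear translocation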; note: potency is the fitted concentration of half-maximal effect)
Sequence of Glucocorticoid receptor (Homo sapiens) (P04150 whole entry, looked up, the tested form may be a part): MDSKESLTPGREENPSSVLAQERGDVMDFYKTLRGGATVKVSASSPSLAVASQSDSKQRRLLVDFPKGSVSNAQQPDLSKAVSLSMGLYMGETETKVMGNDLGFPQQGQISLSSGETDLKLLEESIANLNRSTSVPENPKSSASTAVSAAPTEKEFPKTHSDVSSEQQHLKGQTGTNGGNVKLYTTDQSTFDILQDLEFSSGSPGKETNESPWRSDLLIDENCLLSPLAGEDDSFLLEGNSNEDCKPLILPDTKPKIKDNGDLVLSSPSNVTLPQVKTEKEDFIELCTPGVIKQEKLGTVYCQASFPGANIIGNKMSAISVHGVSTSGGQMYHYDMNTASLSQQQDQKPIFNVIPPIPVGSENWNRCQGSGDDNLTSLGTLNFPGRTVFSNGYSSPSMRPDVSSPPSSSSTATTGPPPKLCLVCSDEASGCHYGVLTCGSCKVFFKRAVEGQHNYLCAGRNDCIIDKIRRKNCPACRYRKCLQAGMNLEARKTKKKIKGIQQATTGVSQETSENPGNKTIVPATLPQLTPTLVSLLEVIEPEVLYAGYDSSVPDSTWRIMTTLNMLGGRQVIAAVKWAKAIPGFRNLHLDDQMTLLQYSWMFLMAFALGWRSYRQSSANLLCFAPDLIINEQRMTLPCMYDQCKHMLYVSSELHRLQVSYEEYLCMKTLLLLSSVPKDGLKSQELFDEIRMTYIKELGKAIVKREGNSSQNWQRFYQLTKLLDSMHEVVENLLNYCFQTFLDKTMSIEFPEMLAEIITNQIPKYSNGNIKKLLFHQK

[4] = NFAT Signaling Pathway (AID 444); settings: Jurkat NFAT-bla M1, carbachol, beta-lactamase ratio, 5 h; at 17.2 µM (top of the series) unless noted;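 note: carbachol stimulus at about its EC50 of 1 µM final; % is set by controls: 0 for no effect and ±100 for the full control effect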
Summary of the method: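 Jurkat cells with NFAT-driven β-lactamase reporter and co-expressed M1 receptor, stimulated with carbachol (final 1 uM, ~EC50), compound titration, 5 h at 37 °C. CCF4 loaded 1 h at RT; 460/530 nm ratio gave %activity and AC50.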

[5] = target: Glucocorticoid receptor (Homo sapiens) (UniProt P04150); test: GR-EFC Redistribution (AID 451; calls by dose curve; note: potency is the fitted concentration of half-maximal effect); settings: CHO-K1 GR-EFC translocation, beta-gal luminescence, 2 h
Summary of the method: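 CHO-K1 cells expressing nuclear EA and GR-ED fragments of b-gal; compounds titrated up to 46 uM final, 2 h at 37 C. GR nuclear translocation read as complemented b-gal luminescence after 1 h RT detection.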

[6] = target: 3',5'-cyclic-AMP phosphodiesterase 4B (Homo sapiens) (UniProt Q07343); test: qHTS Assay for Inhibitors of PDE-IV (AID 607; active = well fitted activation curve with a large enough effect in the main read-out, with a control signal flat, not every such curve was filed as active; note: % of control where 0% means no effect)
Sequence of 3',5'-cyclic-AMP phosphodiesterase 4B (Homo sapiens) (Q07343 whole entry, looked up): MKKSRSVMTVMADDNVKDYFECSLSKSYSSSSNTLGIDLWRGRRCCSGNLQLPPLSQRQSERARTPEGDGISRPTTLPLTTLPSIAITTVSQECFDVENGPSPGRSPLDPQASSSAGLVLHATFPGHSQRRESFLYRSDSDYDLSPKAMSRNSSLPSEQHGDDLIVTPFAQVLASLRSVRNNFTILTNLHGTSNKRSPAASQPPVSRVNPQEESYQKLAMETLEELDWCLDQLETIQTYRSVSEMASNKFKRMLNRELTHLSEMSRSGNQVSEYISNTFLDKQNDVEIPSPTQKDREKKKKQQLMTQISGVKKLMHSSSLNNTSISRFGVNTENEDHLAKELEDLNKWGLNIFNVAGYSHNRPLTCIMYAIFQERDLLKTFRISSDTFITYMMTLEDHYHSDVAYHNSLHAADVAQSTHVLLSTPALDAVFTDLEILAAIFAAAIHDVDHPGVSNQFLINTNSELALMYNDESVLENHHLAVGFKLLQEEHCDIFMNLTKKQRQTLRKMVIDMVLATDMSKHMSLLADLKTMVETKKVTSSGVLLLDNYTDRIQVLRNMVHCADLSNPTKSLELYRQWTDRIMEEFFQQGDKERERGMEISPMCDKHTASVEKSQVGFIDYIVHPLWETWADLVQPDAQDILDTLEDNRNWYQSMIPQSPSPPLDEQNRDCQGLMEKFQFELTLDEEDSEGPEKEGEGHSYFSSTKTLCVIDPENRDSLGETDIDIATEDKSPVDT
Summary of the method: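 The readout is membrane depolarisation from a cAMP-sensing CNG channel, detected with a potential dye at ex 535/em 590. Cells were HEK293-derived (endogenous PDE-IV) at 1000 cells/well, titrated up to 22.9 uM final.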

[7] = target: Guanine nucleotide-binding protein G(i) subunit alpha-1 (Homo sapiens) (UniProt P63096); test: qHTS Assay for Inhibitors of RGS12 GoLoco Motif Activity (Green Fluorophore) (AID 879; active = well fitted curve in the direction sought with a large enough effect; an effect the other way counts as inactive or inconclusive;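 note: 0% = labeled peptide with Gαi1 and full inhibition = labeled peptide alone without protein; negative values mean loss of peptide binding seen as reduced polarization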)
Sequence of Guanine nucleotide-binding protein G(i) subunit alpha-1 (Homo sapiens) (P63096 whole entry, looked up): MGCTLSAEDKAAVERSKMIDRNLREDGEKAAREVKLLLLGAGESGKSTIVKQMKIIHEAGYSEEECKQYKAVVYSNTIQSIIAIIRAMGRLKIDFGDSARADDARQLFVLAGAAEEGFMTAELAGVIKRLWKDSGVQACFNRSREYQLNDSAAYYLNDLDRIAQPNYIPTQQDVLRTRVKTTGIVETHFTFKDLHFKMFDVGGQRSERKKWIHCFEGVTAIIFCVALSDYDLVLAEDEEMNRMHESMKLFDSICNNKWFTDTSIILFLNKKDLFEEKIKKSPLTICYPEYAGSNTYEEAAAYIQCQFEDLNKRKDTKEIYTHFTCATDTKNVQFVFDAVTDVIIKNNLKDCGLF
Summary of the method: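 A drop in FITC polarization marked displacement of the FITC-tagged RGS12 GoLoco peptide (10 nM) from Gαi1 (50 nM). Compounds were incubated 10 min at room temperature in Tris pH 7.5 buffer containing 150 mM NaCl, 0.1 mM GDP and 0.05% NP40; unlabeled peptide titration served as control.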

[8] = target: Cytochrome P450 2C9 (Homo sapiens) (UniProt P11712); test: qHTS Assay for Inhibitors and Substrates of Cytochrome P450 2C9 (AID 883; active = well fitted curve in the direction sought with a large enough effect; an effect the other way counts as inactive or inconclusive; note: % is set by controls: 0 for no effect and ±100 for the full control effect; nearly all actives have a fitted effect of over 60% in size)
Sequence of Cytochrome P450 2C9 (Homo sapiens) (P11712 whole entry, looked up): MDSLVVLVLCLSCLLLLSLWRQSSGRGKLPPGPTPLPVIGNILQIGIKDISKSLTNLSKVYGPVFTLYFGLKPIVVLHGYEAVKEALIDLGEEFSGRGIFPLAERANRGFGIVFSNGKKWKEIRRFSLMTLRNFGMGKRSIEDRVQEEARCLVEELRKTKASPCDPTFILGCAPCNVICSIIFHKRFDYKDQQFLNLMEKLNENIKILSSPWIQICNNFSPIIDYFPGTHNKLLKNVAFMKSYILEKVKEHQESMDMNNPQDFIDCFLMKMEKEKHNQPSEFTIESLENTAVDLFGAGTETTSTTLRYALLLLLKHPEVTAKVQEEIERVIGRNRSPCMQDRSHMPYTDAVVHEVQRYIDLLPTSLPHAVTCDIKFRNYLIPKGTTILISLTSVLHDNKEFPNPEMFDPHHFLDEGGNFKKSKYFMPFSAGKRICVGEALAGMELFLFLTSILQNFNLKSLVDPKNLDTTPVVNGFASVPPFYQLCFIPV
Summary of the method: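 10nM CYP2C9 + 100uM Luciferin-H (=KM), 25mM KPO4; cpd 10 min 37C; NADPH regen, 60 min 37C; stop/detect with P450 Glo-Buffer 20 min; luminescence. Norm. to 57uM sulphaphenazole as full inhibition.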

[9] = target: Cytochrome P450 3A4 (Homo sapiens) (UniProt P08684); test: qHTS Assay for Activators of Cytochrome P450 3A4 (AID 885; active = well fitted curve in the direction sought with a large enough effect; an effect the other way counts as inactive or inconclusive; note: nearly all actives have a fitted effect of over 65% in size)
Sequence of Cytochrome P450 3A4 (Homo sapiens) (P08684 whole entry, looked up): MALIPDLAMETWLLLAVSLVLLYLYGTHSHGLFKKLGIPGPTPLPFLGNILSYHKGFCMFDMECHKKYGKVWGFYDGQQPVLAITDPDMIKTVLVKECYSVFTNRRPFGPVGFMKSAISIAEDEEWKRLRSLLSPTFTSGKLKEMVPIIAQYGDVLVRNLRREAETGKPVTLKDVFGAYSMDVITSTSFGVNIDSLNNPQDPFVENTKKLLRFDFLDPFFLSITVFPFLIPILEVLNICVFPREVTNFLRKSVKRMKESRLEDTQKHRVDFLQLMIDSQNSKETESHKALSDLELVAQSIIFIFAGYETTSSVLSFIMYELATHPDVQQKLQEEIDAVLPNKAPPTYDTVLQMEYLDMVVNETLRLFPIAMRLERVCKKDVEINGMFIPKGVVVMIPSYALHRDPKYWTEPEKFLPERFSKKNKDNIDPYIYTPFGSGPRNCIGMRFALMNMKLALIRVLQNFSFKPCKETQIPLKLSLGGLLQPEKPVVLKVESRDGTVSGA
Summary of the method: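 Activators are scored by enhanced luminescence from CYP3A4 conversion of luciferin-PPXE (25uM, equal to KM) to luciferin, after 60 min at RT with an NADPH-regenerating system.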

[10] = qHTS Assay for Identification of Small Molecule Agonists for Thrombopoietin (TPO) Signaling Pathway (AID 917; active = well fitted curve in the direction sought with a large enough effect; an effect the other way counts as inactive or inconclusive; note: % is set by controls: 0 for no effect and ±100 for the full control effect)
Summary of the method: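 Cell-based luciferase reporter screen. Mouse Ba/F3 line stably expressing human TPO receptor; IL-3 removed overnight before plating. Co-treatment with compound and EC50 TPO (26 pM), 24 hrs at 37 C, then luminescence.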

[11] = target: Muscarinic acetylcholine receptor M1 (Rattus norvegicus) (UniProt P08482); test: qHTS Assay for Antagonists of Acetylcholine Muscarinic M1 Receptor: Kinetic Measurement of Intracellular Calcium Response (AID 943; active = well fitted curve in the direction sought with a large enough effect; an effect the other way counts as inactive or inconclusive; note: potency is the fitted concentration of half-maximal effect; nearly all actives have a fitted effect of over 75% in size)
Sequence of Muscarinic acetylcholine receptor M1 (Rattus norvegicus) (P08482 whole entry, looked up): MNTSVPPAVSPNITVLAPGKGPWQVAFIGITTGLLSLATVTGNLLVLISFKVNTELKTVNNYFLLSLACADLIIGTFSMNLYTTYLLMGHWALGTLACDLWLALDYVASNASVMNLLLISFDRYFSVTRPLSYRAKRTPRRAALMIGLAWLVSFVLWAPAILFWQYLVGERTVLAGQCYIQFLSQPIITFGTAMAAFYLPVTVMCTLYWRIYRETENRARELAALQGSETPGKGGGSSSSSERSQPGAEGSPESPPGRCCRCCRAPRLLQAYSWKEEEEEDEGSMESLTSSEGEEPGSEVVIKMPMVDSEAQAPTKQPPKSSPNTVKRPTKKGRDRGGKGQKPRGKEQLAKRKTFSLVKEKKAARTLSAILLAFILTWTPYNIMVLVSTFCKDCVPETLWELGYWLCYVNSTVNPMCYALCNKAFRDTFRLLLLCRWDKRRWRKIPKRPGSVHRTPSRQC
Summary of the method: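 Read-out: peak over basal Fluo-4 fluorescence, kinetic at 1 Hz for 4 min after EC80 carbachol (100 nM final). Rat M1-CHO cells, dye loaded 1 h at 37C, compound added 10 min before agonist.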

[12] = target: Pyruvate kinase (Leishmania mexicana) (UniProt Q27686); test: qHTS Validation Assay for Inhibitors of Leishmania Mexicana Pyruvate Kinase (AID 945; active = well fitted curve in the direction sought with a large enough effect; an effect the other way counts as inactive or inconclusive;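 note: 0% = DMSO only neutral control wells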)
Sequence of Pyruvate kinase (Leishmania mexicana) (Q27686 2-499 E452W): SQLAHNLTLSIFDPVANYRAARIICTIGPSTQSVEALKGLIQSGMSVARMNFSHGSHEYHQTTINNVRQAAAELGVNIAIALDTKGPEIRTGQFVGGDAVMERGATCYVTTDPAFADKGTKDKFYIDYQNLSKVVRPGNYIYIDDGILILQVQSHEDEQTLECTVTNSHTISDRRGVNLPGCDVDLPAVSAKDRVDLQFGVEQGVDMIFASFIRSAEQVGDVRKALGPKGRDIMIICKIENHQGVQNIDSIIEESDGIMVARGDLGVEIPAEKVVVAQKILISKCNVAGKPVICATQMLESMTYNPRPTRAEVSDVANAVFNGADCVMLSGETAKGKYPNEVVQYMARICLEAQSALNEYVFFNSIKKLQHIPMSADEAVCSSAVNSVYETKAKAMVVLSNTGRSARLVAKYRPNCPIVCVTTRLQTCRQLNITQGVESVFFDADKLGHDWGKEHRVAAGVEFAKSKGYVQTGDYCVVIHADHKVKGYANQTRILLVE
Summary of the method: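 Purified LmPYK (E451W mutant, 0.2 nM) was incubated 1 h at room temperature with 0.5 mM PEP and 0.1 mM ADP in 50 mM imidazole pH 7.2, 50 mM KCl, 7 mM MgCl2; ATP formed was read by PKLight luminescence, normalized to DMSO wells.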

[13] = target: Pyruvate kinase PKM (Homo sapiens) (UniProt P14618); test: qHTS Assay for Activators of Human Muscle Pyruvate Kinase (AID 954; active = well fitted curve in the direction sought with a large enough effect, not every such curve was filed as active;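 note: 0% = uninhibited enzyme and -100% = no enzyme or full thiadiazolimine inhibition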)
Sequence of Pyruvate kinase PKM (Homo sapiens) (P14618 whole entry, looked up): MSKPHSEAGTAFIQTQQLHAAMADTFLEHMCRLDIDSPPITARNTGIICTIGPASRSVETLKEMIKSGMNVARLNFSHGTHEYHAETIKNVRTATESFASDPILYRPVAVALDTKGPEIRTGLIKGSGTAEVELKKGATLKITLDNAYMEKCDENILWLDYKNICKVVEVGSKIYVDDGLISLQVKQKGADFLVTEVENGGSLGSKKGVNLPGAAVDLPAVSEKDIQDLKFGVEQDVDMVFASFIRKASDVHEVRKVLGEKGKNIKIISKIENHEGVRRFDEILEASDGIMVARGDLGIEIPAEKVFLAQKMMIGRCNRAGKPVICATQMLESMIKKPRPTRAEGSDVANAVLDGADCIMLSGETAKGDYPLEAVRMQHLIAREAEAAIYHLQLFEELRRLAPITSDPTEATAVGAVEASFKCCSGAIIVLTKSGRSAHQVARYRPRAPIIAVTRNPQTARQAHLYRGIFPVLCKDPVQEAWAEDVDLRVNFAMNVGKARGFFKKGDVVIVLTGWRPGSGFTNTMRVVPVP
Summary of the method: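 PKM2, human, >95% pure, 0.1 nM; PEP 0.5 mM (Km), ADP 0.1 mM; 50 mM imidazole pH 7.2, 50 mM KCl, 0.01% Tween 20, 0.05% BSA; 1 h RT; luciferase luminescence readout.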

[14] = target: Alpha-galactosidase A (Homo sapiens) (UniProt P06280); test: Counterscreen for Glucocerebrosidase Inhibitors: qHTS Assay for Human alpha-Galactosidase at pH 4.5 (AID 992; active = well fitted curve in the direction sought with a large enough effect; an effect the other way counts as inactive or inconclusive; note: 0% is about no effect)
Sequence of Alpha-galactosidase A (Homo sapiens) (P06280 whole entry, looked up): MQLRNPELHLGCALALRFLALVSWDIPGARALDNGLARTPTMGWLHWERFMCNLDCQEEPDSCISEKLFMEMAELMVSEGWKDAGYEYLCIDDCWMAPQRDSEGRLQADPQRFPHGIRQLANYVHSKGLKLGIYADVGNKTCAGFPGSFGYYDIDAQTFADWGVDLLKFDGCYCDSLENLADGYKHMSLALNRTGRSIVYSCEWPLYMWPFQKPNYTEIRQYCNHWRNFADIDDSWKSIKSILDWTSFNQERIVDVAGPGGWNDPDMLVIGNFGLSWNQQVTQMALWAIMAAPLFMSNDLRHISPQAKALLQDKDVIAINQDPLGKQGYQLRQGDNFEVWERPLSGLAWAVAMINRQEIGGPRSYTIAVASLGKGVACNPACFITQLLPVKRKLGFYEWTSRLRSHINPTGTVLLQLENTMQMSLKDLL
Summary of the method: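 Fluorogenic 4-MU alpha-D-galactoside (80 uM) hydrolysis, 2 nM enzyme, pH 4.5 citrate buffer + 0.005% Tween-20; 20 min RT; NaOH/glycine pH 10 stop; Ex365/Em440. Compounds titrated 0.7 nM–77 uM; Hill-equation AC50.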

[15] = target: alpha-glucosidase (Oryza sativa, rice) (UniProt Q653V4); test: Counterscreen for Glucocerebrosidase Inhibitors: qHTS Assay for Rice alpha-Glucosidase at pH 5.0 (AID 997; active = well fitted curve in the direction sought with a large enough effect; an effect the other way counts as inactive or inconclusive;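 note: 0% = full activity with enzyme and -100% = basal without enzyme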)
Summary of the method: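 Endpoint fluorogenic assay at pH 5.0: compounds (0.7 nM to 77 uM) titrated against 4 nM rice enzyme and 400 uM 4-MU-alpha-glucoside for 20 min at room temperature; NaOH/glycine stop, read ex 365/em 440 nm, Hill-fitted AC50.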

[16] = qHTS Assay for Identification of Small Molecule Agonists for Hypoxia Response Element Signaling Pathway (AID 914; active = well fitted activation curve with a large enough effect in the signal ratio, with a control signal flat, not every such curve was filed as active; the % refers to the signal ratio; note: potency is the fitted concentration of half-maximal effect; for activation: % of control where 0% means no effect); settings: ME-180 (cervical carcinoma) HRE-bla reporter, beta-lactamase ratio, CoCl2, 17 h; activation: hits give high values
Summary of the method: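 AC50 values come from titration-series %Activity, taken as the 460/530nm ratio of CCF4 fluorescence (excitation 405nm). CellSensor HRE-bla ME-180 cells were treated 17 hours at 37 C with compound plus an EC50 level of CoCl2.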

CN1CC2(C)CN(C(c3ccccc3)c3ccccc3)CC(C)(C1)C2O (centres undefined)
inactive: activity change, negative = inhibition [1] 14.1% | activity, negative = inhibition [2] 2.94% | Potency [3] > 20.6 µM

CC[C@H]1OC(=O)C[C@@H](O)[C@H](C)[C@@H](O[C@@H]2O[C@H](C)C[C@H](N(C)C)[C@H]2O)[C@@H](CC=O)C[C@@H](C)C(=O)C=C[C@]2(C)O[C@H]2[C@@H]1C
inactive: activity change, negative = inhibition [1] 1.65% | activity, negative = inhibition [2] 1.05%

O=C1OC(Nc2ccc(Br)cc2F)c2ccccc21 (centres undefined)
inactive: activity change, negative = inhibition [1] 0.165% | activity, negative = inhibition [2] 2.24% | Potency [3] > 20.6 µM

CCCOc1cccc(C2C(C(=O)c3ccc(C)o3)=C(O)C(=O)N2CCCN(C)C)c1 (centres undefined)
inactive: activity change, negative = inhibition [1] -10.8% | activity, negative = inhibition [2] 5.19% | Potency [3] > 20.6 µM

c1coc(-c2nnc3sc(Cc4cccs4)nn23)c1
inactive: activity change, negative = inhibition [1] -15.4% | activity, negative = inhibition [2] -17.3% | Potency [3] > 20.6 µM

CCCCCCCCCCCCCCCCCC(=O)NC[C@@H](COP(=O)([O-])OCC[N+](C)(C)C)OCC
inactive: activity change, negative = inhibition [1] -12.5% [at 38 µM] | Potency [3] > 46 µM | Potency [5] > 46 µM | Potency [6] | outcome [7] | Potency [8] | Potency [9] | Potency [10] | Potency [12] | outcome [13] | outcome [14] | outcome [15]
active: activity change, negative = inhibition [4] 28.6% [at 38 µM] | Potency [11] 7.08 µM

CCCn1c(SCC#N)nc2c(c1=O)C1(CCCC1)Cc1ccccc1-2
inactive: activity change, negative = inhibition [1] 13.8% | activity, negative = inhibition [2] 2.26% | Potency [3] > 20.6 µM

Cn1c(=O)c2c3c(sc2n2c(SCc4ccccc4)nnc12)CCCC3
inactive: activity change, negative = inhibition [1] -6.83% | activity, negative = inhibition [2] -27.8% | Potency [3] > 20.6 µM

CCN1CCc2c(C#N)c(N3CCOCC3)nc(NCc3ccccc3)c2C1
inactive: activity change, negative = inhibition [1] 1.6% | activity, negative = inhibition [2] 1.47%

Cn1ccnc1C(O)c1ccc(OCc2ccccc2)cc1 (centres undefined)
inactive: activity change, negative = inhibition [1] -6.56% | activity, negative = inhibition [2] 2.08% | Potency [3] > 20.6 µM

N#C/C(C(=O)NCc1ccco1)=C1/SC(Cc2ccc(Cl)cc2)C(=O)N1c1ccccc1 (centres undefined)
inactive: activity change, negative = inhibition [1] -16.2% | activity, negative = inhibition [2] -13.4% | Potency [3] > 20.6 µM

Cc1cc(C)nc(N(C#N)CN2C(=O)c3ccccc3C2=O)n1
inactive: activity change, negative = inhibition [1] 2.24% | activity change, negative = inhibition [4] -1.49% | Potency [3] > 20.6 µM | activation [16] 12.2%

CC1(C)Cc2c(sc3nc(SCC#N)n(C4CCCCC4)c(=O)c23)CO1
inactive: activity change, negative = inhibition [1] 1.9% | activity, negative = inhibition [2] 10% | Potency [3] > 20.6 µM

CCOC(=O)C1CCN(c2nc3ccccc3nc2C(C#N)C(=O)OC(C)COC)CC1 (centres undefined)
inactive: activity change, negative = inhibition [1] -6.33% | activity, negative = inhibition [2] -12.7% | Potency [3] > 20.6 µM

NC(Cc1ccc(Oc2ccc(O)cc2)cc1)C(=O)O (centres undefined)
inactive: activity change, negative = inhibition [1] -2.36% | activity, negative = inhibition [2] -1.48% | Potency [3] > 20.6 µM

Cc1ccc(CNC(=O)c2cc3c(=O)n4ccccc4nc3n(CC3CCCO3)c2=N)cc1 (centres undefined)
active: Potency [16] 7.94 µM
inactive: activity change, negative = inhibition [1] 20.6% | activity change, negative = inhibition [4] 21.8% | Potency [3] > 20.6 µM
